Source: PubChem BioAssay (NCATS)
Records with an inconclusive call do not appear. The source made the active and inactive calls. Calls come from the whole dose curve; as a rule, active = well fitted curve in the direction sought with a large enough effect; inconclusive = small, poorly fitted or top-dose-only effect, or another doubt; inactive = no such curve, though single readings can be large; an effect the other way counts as inactive or inconclusive.

Legend:
NIH3T3 = assay: qHTS assay to identify novel small-molecules to repurpose for Merkel cell carcinoma treatment (AID 1296009); conditions: MCC and control cell lines, CellTiter-Glo viability, 72 h; at 44.8 µM (top of the series) unless noted; note: nearly all actives have a fitted effect of over 60% in size
Summary of the method: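 72 hr, 37 degree celsius; NPC 8-pt / MIPE 11-pt dose response; compound pinned in DMSO; CellTiter-Glo, 10 min RT, luminescence; normalized to no-cell and DMSO controls.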

C33A = assay: Primary qHTS to identify gynecologic anti-cancer compounds using libraries of approved drugs and bioactive compounds (AID 1345084); conditions: Gynecologic cancer cell panel viability, ATPlite luminescence, 48 h; series mostly up to 57.5 µM; note: % is set by controls: 0 for no effect and ±100 for the full control effect; nearly all actives have a fitted effect of over 55% in size
Summary of the method: (§1)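 Luminescence from the ATPlite ATP-monitoring reagent indicates viable cell number; lower signal means cytotoxicity. Cells received compound 16 h after seeding and were exposed for 48 h across five concentrations.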

CAOV3 = assay: as above; conditions: Gynecologic cancer cell panel viability, ATPlite luminescence, 48 h; series mostly up to 57.5 µM
Summary of the method: as §1

CASKI = assay: as above; conditions: Gynecologic cancer cell panel viability, ATPlite luminescence, 48 h; series mostly up to 57.5 µM
Summary of the method: as §1

Es-2 = assay: as above; conditions: Gynecologic cancer cell panel viability, ATPlite luminescence, 48 h; series mostly up to 57.5 µM
Summary of the method: as §1

HeLa = assay: as above; conditions: Gynecologic cancer cell panel viability, ATPlite luminescence, 48 h; series mostly up to 57.5 µM
Summary of the method: as §1

Hek293T = assay: as above; conditions: Gynecologic cancer cell panel viability, ATPlite luminescence, 48 h, control line for the selectivity index; series mostly up to 57.5 µM
Summary of the method: as §1

JEG-3 = assay: as above; conditions: Gynecologic cancer cell panel viability, ATPlite luminescence, 48 h; series mostly up to 57.5 µM
Summary of the method: as §1

OV90 = assay: as above; conditions: Gynecologic cancer cell panel viability, ATPlite luminescence, 48 h; series mostly up to 57.5 µM
Summary of the method: as §1

PA-1 = assay: as above; conditions: Gynecologic cancer cell panel viability, ATPlite luminescence, 48 h; series mostly up to 57.5 µM
Summary of the method: as §1

SKOV3 = assay: as above; conditions: Gynecologic cancer cell panel viability, ATPlite luminescence, 48 h; series mostly up to 57.5 µM
Summary of the method: as §1

Tov-21-G = assay: as above; conditions: Gynecologic cancer cell panel viability, ATPlite luminescence, 48 h; series mostly up to 57.5 µM
Summary of the method: as §1

Tov112D = assay: as above; conditions: Gynecologic cancer cell panel viability, ATPlite luminescence, 48 h; series mostly up to 57.5 µM
Summary of the method: as §1

CCCn1cnc2c(NCc3ccccc3)nc(N[C@H](CC)CO)nc21
inactive: outcome (NIH3T3) | Potency (C33A) | Potency (CAOV3) | Potency (CASKI) | Potency (Es-2) | Potency (HeLa) | Potency (Hek293T) | Potency (JEG-3) | Potency (OV90) | Potency (PA-1) | Potency (SKOV3) | Potency (Tov-21-G) | Potency (Tov112D)

COc1cc(CCc2ccccc2)c(C(=O)O)c2c1CC(C(C)(C)O)O2 (centres undefined)
inactive: outcome (NIH3T3) | Potency (C33A) | Potency (CAOV3) | Potency (CASKI) | Potency (Es-2) | Potency (HeLa) | Potency (Hek293T) | Potency (JEG-3) | Potency (OV90) | Potency (PA-1) | Potency (SKOV3) | Potency (Tov-21-G) | Potency (Tov112D)

CCCC1=CC2=C(CO1)C(=O)C(C)(OC(=O)c1c(C)cc(OC)cc1O)C(O)C2 (centres undefined)
inactive: outcome (NIH3T3) inactive [at 17.4 µM] | Potency (C33A) | Potency (CAOV3) | Potency (CASKI) | Potency (Es-2) | Potency (HeLa) | Potency (Hek293T) | Potency (JEG-3) | Potency (OV90) | Potency (PA-1) | Potency (SKOV3) | Potency (Tov-21-G) | Potency (Tov112D)

COc1ccccc1[C@@H]1C2=C(CC(C)(C)CC2=O)Nc2n[nH]c(C(F)(F)F)c21
inactive: outcome (NIH3T3) | Potency (C33A) | Potency (CAOV3) | Potency (CASKI) | Potency (Es-2) | Potency (HeLa) | Potency (Hek293T) | Potency (JEG-3) | Potency (OV90) | Potency (PA-1) | Potency (SKOV3) | Potency (Tov-21-G) | Potency (Tov112D)

O=C1Nc2ccc(O)cc2O[C@H]1O[C@@H]1O[C@H](CO)[C@@H](O)[C@H](O)[C@H]1O
inactive: outcome (NIH3T3) | Potency (C33A) | Potency (CAOV3) | Potency (CASKI) | Potency (Es-2) | Potency (HeLa) | Potency (Hek293T) | Potency (JEG-3) | Potency (OV90) | Potency (PA-1) | Potency (SKOV3) | Potency (Tov-21-G) | Potency (Tov112D)

C[C@@H]1O[C@@H](O[C@@H]2[C@@H](O)[C@H](O[C@@H]3[C@@H](O)[C@@H](O)[C@H](O[C@H]4[C@H](OC(=O)[C@]56CCC(C)(C)C[C@H]5C5=CCC7[C@@]8(C)C[C@H](O)[C@H](O[C@@H]9O[C@H](C(=O)O)[C@@H](O)[C@H](O)[C@H]9O)[C@@](C)(CO)C8[C@H](O)C[C@@]7(C)[C@]5(C)CC6)OC[C@H](O)[C@@H]4O)O[C@H]3C)OC[C@H]2O)[C@H](O)[C@H](O)[C@H]1O (some centres undefined)
inactive: outcome (NIH3T3) inactive [at 9.27 µM] | activity change, negative = cytotoxicity (C33A) -3.84% [at 6.55 µM] | activity change, negative = cytotoxicity (CAOV3) 1.69% [at 6.55 µM] | activity change, negative = cytotoxicity (CASKI) -21.9% [at 6.55 µM] | activity change, negative = cytotoxicity (Es-2) 7.07% [at 6.55 µM] | activity change, negative = cytotoxicity (HeLa) 9.33% [at 6.55 µM] | activity change, negative = cytotoxicity (Hek293T) -1.15% [at 6.55 µM] | activity change, negative = cytotoxicity (JEG-3) -4.08% [at 6.55 µM] | activity change, negative = cytotoxicity (OV90) -1.61% [at 6.55 µM] | activity change, negative = cytotoxicity (PA-1) 3.21% [at 6.55 µM] | activity change, negative = cytotoxicity (SKOV3) -6.44% [at 6.55 µM] | activity change, negative = cytotoxicity (Tov-21-G) -4.43% [at 6.55 µM] | activity change, negative = cytotoxicity (Tov112D) 4.06% [at 6.55 µM]

C=C(C(=O)OC)C1CCC2(C)C(O[C@@H]3O[C@H](CO)[C@@H](O)[C@H](O)[C@H]3O)CC(=O)C(C)C2C1O (some centres undefined)
inactive: outcome (NIH3T3) inactive [at 17.4 µM] | Potency (C33A) | Potency (CAOV3) | Potency (CASKI) | Potency (Es-2) | Potency (HeLa) | Potency (Hek293T) | Potency (JEG-3) | Potency (OV90) | Potency (PA-1) | Potency (SKOV3) | Potency (Tov-21-G) | Potency (Tov112D)

CC1(C)CC[C@]2(C(=O)O[C@@H]3O[C@H](CO)[C@@H](O)[C@H](O)[C@H]3O)CC[C@]3(C)C(=CCC4[C@@]5(C)C[C@@H](O)[C@H](O)C(CO)(CO)C5CC[C@]43C)C2[C@@H]1O (some centres undefined)
inactive: outcome (NIH3T3) inactive [at 17.4 µM] | Potency (C33A) | Potency (CAOV3) | Potency (CASKI) | Potency (Es-2) | Potency (HeLa) | Potency (Hek293T) | Potency (JEG-3) | Potency (OV90) | Potency (PA-1) | Potency (SKOV3) | Potency (Tov-21-G) | Potency (Tov112D)

C=C1C2=CC(O)C(C)C1(C)CC/C(C)=C/CCC1(C)OC1C2=O (centres undefined)
inactive: outcome (NIH3T3) | Potency (C33A) | Potency (CAOV3) | Potency (CASKI) | Potency (Es-2) | Potency (HeLa) | Potency (Hek293T) | Potency (JEG-3) | Potency (OV90) | Potency (PA-1) | Potency (SKOV3) | Potency (Tov-21-G) | Potency (Tov112D)

O=c1ccn([C@@H]2O[C@H](CO)[C@@H](O)[C@H]2O)c(=O)[nH]1
inactive: outcome (NIH3T3) | Potency (C33A) | Potency (CAOV3) | Potency (CASKI) | Potency (Es-2) | Potency (HeLa) | Potency (Hek293T) | Potency (JEG-3) | Potency (OV90) | Potency (PA-1) | Potency (SKOV3) | Potency (Tov-21-G) | Potency (Tov112D)

O=C(O[C@H]1[C@@H]2C=CO[C@@H](O[C@@H]3O[C@H](CO)[C@@H](O)[C@H](O)[C@H]3O)[C@@H]2[C@@]2(CO)O[C@@H]12)c1ccc(O)c(O)c1
inactive: outcome (NIH3T3) inactive [at 17.4 µM] | Potency (C33A) | Potency (CAOV3) | Potency (CASKI) | Potency (Es-2) | Potency (HeLa) | Potency (Hek293T) | Potency (JEG-3) | Potency (OV90) | Potency (PA-1) | Potency (SKOV3) | Potency (Tov-21-G) | Potency (Tov112D)

CC(C)=CCCC1(C)Oc2cc3c(c4c2C2C(O4)C(C)(O)CCC21)CN(C(CCC(=O)O)C(=O)O)C3=O (centres undefined)
inactive: outcome (NIH3T3) inactive [at 17.4 µM] | Potency (C33A) | Potency (CAOV3) | Potency (CASKI) | Potency (Es-2) | Potency (HeLa) | Potency (Hek293T) | Potency (JEG-3) | Potency (OV90) | Potency (PA-1) | Potency (SKOV3) | Potency (Tov-21-G) | Potency (Tov112D)

C=C[C@H]1[C@H](O[C@@H]2O[C@H](CO[C@@H]3OC[C@](O)(CO)[C@H]3O)[C@@H](O)[C@H](O)[C@H]2O)OC=C2C(=O)OCC[C@H]21
inactive: outcome (NIH3T3) inactive [at 17.4 µM] | Potency (C33A) | Potency (CAOV3) | Potency (CASKI) | Potency (Es-2) | Potency (HeLa) | Potency (Hek293T) | Potency (JEG-3) | Potency (OV90) | Potency (PA-1) | Potency (SKOV3) | Potency (Tov-21-G) | Potency (Tov112D)
